± gives the standard deviation of the averaged measurements.
compound: S=C=NCCc1ccccc1 [phenethyl isothiocyanate]; assay: control-subtracted net OSN firing rate; higher = stronger neuronal activation; conditions: odorant dilution (vol/vol): 1/100
How it was run: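 Responses come from single sensillum recordings of palp or antennal olfactory sensory neurons in 1–5-day-old fed female Scaptomyza species or D. melanogaster wild-type, mutant or at1 empty-neuron lines with Or42a homologs. Stimuli were 1 s pulses of odorant at 1:100 vol/vol in mineral oil or dimethyl sulfoxide into 16 ml/min filtered air. Spikes from 0.2 s after onset, counted over 0.5 s, were background-subtracted, doubled, solvent-corrected and averaged over replicates.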

Row | Target | control-subtracted net OSN firing rate
1 | S. montana pb1a-like | 4.67 ± 7.9 spikes/s
2 | Canton-S (D. melanogaster) pb1a | 2 ± 9.3 spikes/s
3 | S. flava pb3a-like | 3.33 ± 9.1 spikes/s
4 | Canton-S (D. melanogaster) pb3b | 0 ± 11 spikes/s
5 | Canton-S (D. melanogaster) pb1b | -4.44 ± 6.8 spikes/s
6 | S. hsui pb1b-like | -3 ± 7.1 spikes/s
7 | S. hsui pb2b-like | -0.333 ± 6 spikes/s
8 | S. pallida pb1a-like | 3 ± 4.3 spikes/s
9 | Canton-S (D. melanogaster) pb2a | 0 ± 5 spikes/s
10 | S. montana pb2b-like | -4.33 ± 4.8 spikes/s
11 | S. flava pb2a-like | -0.667 ± 5.8 spikes/s
12 | S. montana pb3a-like | 2.33 ± 10 spikes/s
13 | S. montana pb2a-like | 2.67 ± 4.3 spikes/s
14 | S. pallida pb2a-like | 3.67 ± 4.6 spikes/s
15 | S. flava pb3b-like | 1.33 ± 4.3 spikes/s
16 | S. pallida pb3a-like | -4.33 ± 8.1 spikes/s
17 | S. pallida pb2b-like | 4.33 ± 5.8 spikes/s
18 | S. hsui pb2a-like | 0.333 ± 5 spikes/s
19 | S. flava pb2b-like | 4 ± 15 spikes/s
20 | Canton-S (D. melanogaster) pb3a | 1.17 ± 5.8 spikes/s
21 | S. flava pb1a-like | -4 ± 3.8 spikes/s
22 | S. flava pb1b-like | 3 ± 8.8 spikes/s
23 | S. montana pb3b-like | -2.33 ± 8.7 spikes/s
24 | S. montana pb1b-like | 3.67 ± 2.9 spikes/s
25 | S. pallida pb3b-like | -5.67 ± 15 spikes/s
26 | Canton-S (D. melanogaster) pb2b | -1.14 ± 8.4 spikes/s
27 | S. hsui pb1a-like | 3.67 ± 8.9 spikes/s
28 | S. hsui pb3a-like | -4.67 ± 13 spikes/s
29 | S. hsui pb3b-like | -3 ± 5.8 spikes/s
30 | S. pallida pb1b-like | -11 ± 11 spikes/s

— the supplement of paper PMC11482750
